# PubChem BioAssay (Tox21)
# Records with an inconclusive call do not appear. A number with no mark means an inactive call. Activity calls are given as the source filed them. Calls come from the whole dose curve.
# Test: p53 small molecule agonists, cell-based qHTS assay: qHTS cell viability counter screen (AID 1963581); note: nearly all actives have a fitted effect of over 45% in size
# Details: p53RE-bla HCT-116 viability, ATP luminescence, 16 h; series mostly up to 66 µM; activity change, negative = cytotoxicity: at the top concentration
# Source text: National Center for Advancing Translational Sciences [NCATS]
# Division of Preclinical Innovation [DPI]
# U.S. Environmental Protection Agency [EPA]
# National Institutes of Environmental Health Sciences [NIEHS]
# National Toxicology Program [NTP]
# U.S. Food and Drug Administration [FDA]
# p53, a tumor suppressor protein, is activated following cellular insult, including DNA damage and other cellular stresses. The activation of p53 regulates cell fate by inducing DNA repair, cell cycle arrest, apoptosis, or cellular senescence. The activation of p53, therefore, is a good indicator of DNA damage and other cellular stresses. The CellSensor p53RE-bla HCT-116 cell line (Invitrogen) contains a stably integrated beta-lactamase reporter gene under control of the p53 response elements. The activation of the reporter gene under culture conditions can be detected by fluorescence intensity. This cell line was used to screen the Tox21 compound library in a 1536-well plate format and to identify agonists that activate the p53 signaling pathway. The cytotoxicity of the Tox21 compound library against the p53 RE-bla HCT-116 cell line was tested in parallel by measuring the intra cellular ATP content in the same wells.
# Tox21 Assay Protocol Summary:
# The p53RE-bla cells were dispensed at 4,000 cells/5 ul/well in 1536-well black wall/clear bottom plates using a Multidrop dispenser. After the assay plates were incubated at a 37 C/5% CO2 incubator for 5 hours, 23 nL of compounds dissolved in DMSO, positive controls or DMSO only was transferred to the assay plate by a pin tool. The plates were incubated at 37 C for 16 hours. After 1 uL of LiveBLAzerTM B/G FRET substrate was added using a Flying Reagent Dispenser, the plates were incubated at room temperature for 2 hours, and fluorescence intensity was measured by an Envision plate reader. For cell viability readout that measures cytotoxicity, 4 ul/well of CellTiter-Glo reagent was added into the assay plates using a Flying Reagent Dispenser. After 30 min incubation at room temperature, the luminescence intensity in the plates was measured using a ViewLux plate reader.
# % is set by controls: 0 for no effect and ±100 for the full control effect; potency is the fitted concentration of half-maximal effect.
SMILES,"activity change, negative = cytotoxicity",Potency
CN/C(=N\[N+](=O)[O-])NCc1cnc(Cl)s1,-11.7%,
CN1C(=O)COc2c(C(=O)NC3CN4CCC3CC4)cc(Cl)cc21 (stereo not given),-12.7% [at 30.3 µM],
CO/N=C(/C(=O)OC)c1ccccc1COc1ccccc1C,-12.8%,
CC(=O)c1ccc(-c2ccccc2)cc1,20.3%,
OC(Cc1ccccc1Cl)(Cn1[nH]cnc1=S)C1(Cl)CC1 (stereo not given),26.4%,
O=c1[nH]oc2c1CCNC2,-1.94% [at 30.3 µM],
ClCc1ccc(Cl)cc1Cl,1.27%,
CCCOc1nn(C(=O)NS(=O)(=O)c2ccccc2C(=O)OC)c(=O)n1C,-8.86%,
CC(Oc1ccc(Oc2ncc(C(F)(F)F)cc2Cl)cc1)C(=O)O (stereo not given),0%,
ClC(Cl)Br,1.27%,
CCCC[N+](CCCC)(CCCC)CCCC,-19.6%,
COCC(C)N(C(=O)CCl)c1c(C)csc1C (stereo not given),-9.31%,
CCC(C)(C)c1cc(-n2nc3ccccc3n2)c(O)c(C(C)(C)CC)c1,-7.63%,
O=C(Nc1ccccc1)N(Cc1ccc(Cl)cc1)C1CCCC1,5.3%,
CC1C(=O)C[C@]2(C(C)C)C[C@H]12 (stereo not given in full),-7.15%,
O=C1C(Cl)C(CCl)CN1c1cccc(C(F)(F)F)c1 (stereo not given),8.4%,
CCN(CCO)CCn1c(Cc2ccccc2)nc2c1c(=O)n(C)c(=O)n2C,-0.683% [at 30.3 µM],
Nc1c(Cl)c(F)nc(OCC(=O)O)c1Cl,20.2%,
CCOP(=O)(Sc1ccccc1)Sc1ccccc1,3.35%,
N[C@@H](Cc1ccc(Oc2cc(I)c(O)c(I)c2)c(I)c1)C(=O)O,0.291% [at 30.3 µM],

SMILES,"activity change, negative = cytotoxicity",Potency
O=C(Nc1ccccc1)Nc1cnns1,21.9%,
C[N+](C)(C)CC1CO1 (stereo not given),-6.71%,
CC(Cl)CN(C)C (stereo not given),3.45%,
COc1cc(OC)nc(NC(=O)NS(=O)(=O)c2ncccc2OCC(F)(F)F)n1,-16.7%,
CC[C@H](C)[C@H]1O[C@]2(C=C[C@@H]1C)C[C@@H]1C[C@@H](C/C=C(\C)[C@@H](O[C@H]3C[C@H](OC)[C@@H](O[C@H]4C[C@H](OC)[C@@H](NC)[C@H](C)O4)[C@H](C)O3)[C@@H](C)/C=C/C=C3\CO[C@@H]4[C@H](O)C(C)=C[C@@H](C(=O)O1)[C@]34O)O2,,10.2 µM (active)
N[C@@H]1C[C@H]1c1ccccc1,-0.425% [at 30.3 µM],
CC(Cc1ccccc1)NCc1ccccc1Cl (stereo not given),11.1% [at 30.3 µM],
Clc1cccc(N2CCNCC2)c1,9.33% [at 30.3 µM],
CCCCC(O)(Cn1cncn1)c1ccc(Cl)cc1Cl (stereo not given),-15.8%,
CC(=O)NNc1ccccc1,0%,
Oc1ccccc1Br,5.85%,
CC(CC(C#N)(c1ccccc1)c1ccccc1)N(C)C (stereo not given),14.4%,
O=C(O)C(Br)CBr (stereo not given),14.5%,
CN1CC[C@]23c4c5ccc(O)c4O[C@H]2[C@@H](O)C=C[C@H]3[C@H]1C5,1.02%,
c1ccc(Nc2ccc(Nc3ccccc3)cc2)cc1,-5.46%,
Oc1ccc(C2(c3ccc(O)cc3)c3ccccc3-c3ccccc32)cc1,,45.8 µM (active)
C[C@H](N)[C@H](O)c1ccc(O)c(O)c1,-13.5% [at 30.3 µM],
[Cl][Sb]([Cl])[Cl],7.04%,
O=S1(=O)OC(c2cc(Br)c(O)c(Br)c2)(c2cc(Br)c(O)c(Br)c2)c2ccccc21,,18.7 µM (active)
CNNC,3.94%,
